Compound activity: PubChem, several laboratories
A selection: hits, their analogues and other compounds. The true share with any hit is near 32%.
PostGolgi ctrl: yeast control strain growth, post-Golgi counter-screen; efflux-deficient yeast background strain, growth absorbance A615, 16 h; inhibition, % at 10 µM; 98,000 tested, 5% active
CYP2C9 inh: human CYP2C9 inhibition | inhibition, % at 5 µM | CYP2C9 Supersomes, luciferin-H conversion, luminescence | 96,000 tested, 20% active;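 active means blocking of liver enzyme CYP2C9 beyond about 50% at 5 µM, limit read from the data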
PostGolgi yeast: growth inhibition of a yeast mutant, post-Golgi transport screen. 98,000 tested, 0.9% active. AID 739. post-Golgi transport phenotypic cell assay. inhibition, % at 10 µM;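 further: yeast cells grown in 1536-well plates; yeast grown about 18 h at 30C before absorbance read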
CYP2C9 act: CYP2C9 (human) activation | P11712 | recombinant CYP2C9, luciferin-H conversion, luminescence; hits give high values; factor 1 = untreated enzyme, 0 = blocked | activation factor at 5 µM | 96,000 tested, 1.4% active | AID 1024;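 active means activation factor of 2 or more for CYP2C9 at a 5 µM dose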;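 further: 0 = sulfaphenazole-blocked wells and 1 = vehicle-only wells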
CYP2C19 act: cytochrome P450 2C19 (human) activation; recombinant CYP2C19, luciferin-H EGE luminescence; hits give high values; 0 = fully inhibited enzyme, 1 = untreated enzyme; activation factor at 5 µM; 96,000 tested, under 10 active; AID 1025;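 active means activation factor of at least 2 at 5 µM in the primary screen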;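 further: 0 = wells with 2.5 mM tranylcypromine and 1 = vehicle-only wells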
Target sequence (P33261 whole entry, looked up): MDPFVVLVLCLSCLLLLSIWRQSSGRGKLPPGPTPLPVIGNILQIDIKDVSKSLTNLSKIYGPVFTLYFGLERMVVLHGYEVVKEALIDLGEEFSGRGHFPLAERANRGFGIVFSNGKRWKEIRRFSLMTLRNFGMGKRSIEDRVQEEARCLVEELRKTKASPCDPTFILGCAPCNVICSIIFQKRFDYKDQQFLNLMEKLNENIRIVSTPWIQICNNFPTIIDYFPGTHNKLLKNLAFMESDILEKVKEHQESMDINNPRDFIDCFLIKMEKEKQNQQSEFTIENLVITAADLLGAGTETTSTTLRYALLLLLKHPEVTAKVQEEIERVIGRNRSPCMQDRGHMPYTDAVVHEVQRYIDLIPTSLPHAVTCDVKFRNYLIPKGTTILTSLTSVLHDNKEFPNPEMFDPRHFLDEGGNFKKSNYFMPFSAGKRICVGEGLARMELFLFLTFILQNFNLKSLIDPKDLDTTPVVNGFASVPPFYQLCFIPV
CYP2C19 inh: human CYP2C19 inhibition. P33261. CYP2C19 Supersomes, luciferin-H EGE luminescence, 30 min. inhibition, % at 5 µM. 96,000 tested, 21% active. AID 778;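 active means CYP2C19 inhibition above a set limit at 5 µM in the primary screen, cut at about 50% in these data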;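 further: plate controls were negative control wells for no effect and 2.5 mM tranylcypromine positive control for full effect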
* hit, by the source's call; . = no result shown. Unless noted, no stated cut-off is given here; in the data, active means inhibition above about 30%; inactive means the rest.

SMILES	PostGolgi ctrl	CYP2C9 inh	PostGolgi yeast	CYP2C9 act	CYP2C19 act	CYP2C19 inh
CC(NCc1ccccc1)C1COc2ccccc2O1 (centres undefined)	7.0	6.0	-2.7	0.9	0.5	51.9*
Cc1nc2ccc(S(=O)(=O)N(C)CC(=O)N3CCc4ccccc43)cc2s1	12.8	-33.4	-3.4	1.3	0.8	19.6
CC(C)C(=O)Nc1c(-c2cccs2)c(=O)c2ccccc2n1C	9.6	-14.2	-4.5	1.1	1	-0.7
COc1ccc2cc(CCNC(=O)C3CC3)c(=O)[nH]c2c1	3.6	7.2	5.3	0.9	1	4.1
Cn1cc(S(=O)(=O)CC(=O)N2CCCc3ccccc32)c2ccccc21	7.9	-88.4	-1.4	1.9	0.2	83.5*
O=C(Cn1cnc2ccccc2c1=O)NCCC(=O)N1CCN(c2ccccc2)CC1	-5.0	30.7	-3.2	0.7	1	-3.0
O=C(O)C1CC(=O)N(c2ccc(OCc3ccc(Cl)cc3Cl)cc2)C1 (centres undefined)	-8.4	-27.5	17.0	1.3	1	3.5
CCOc1cc(S(=O)(=O)NCc2ccc(OC)cc2)c(OCC)cc1-n1cnnn1	0.5	85.4*	4.2	0.1	0.7	31.0
O=S(=O)(c1ccc(S(=O)(=O)N(Cc2cccs2)CC2CCCO2)cc1)N1CCCCC1 (centres undefined)	18.3	83.0*	4.5	0.2	0.3	72.9*
O=C(Nc1ccc2c(c1)OCO2)C1CCCCN1S(=O)(=O)c1ccccc1 (centres undefined)	5.6	64.4*	-2.3	0.4	0	98.3*
O=C(/C=C/c1ccccc1)NC(NC(=S)Nc1ccc(Cl)cc1)C(Cl)(Cl)Cl (centres undefined)	12.6	70.4*	-4.2	0.3	1	2.9
COc1cc2c3c(c1)C1(C(=O)N3C(C)(C)C=C2C)C(C#N)=C(N)Oc2cc(C)oc(=O)c21 (centres undefined)	22.7	26.7	13.0	0.7	0.4	55.2*
COc1cccc(C2(CSc3nnc(-c4cc(OC)c(OC)c(OC)c4)o3)OCCO2)c1	18.8	-17.2	3.9	1.2	0.2	83.6*
CCC(C)(C)n1nnnc1CN(Cc1cc2cc(OC)c(OC)cc2[nH]c1=O)C1CCCC1	5.5	2.4	7.5	1	0.8	23.5
COCC(=O)NC1CC2CCCC(C1)N2Cc1ccccc1 (centres undefined)	6.2	-2.2	0.6	1	1.1	-8.7
c1ccc(Cn2c(CN3CCCC3)nc3ccccc32)cc1	-10.8	8.4	-3.2	0.9	0.4	57.9*
COc1ccc(CN2C(=O)c3ccccc3C2C(=O)NCc2cccnc2)c(OC)c1 (centres undefined)	-6.7	25.3	-7.6	0.7	0.6	39.0
COc1cccc(C2(O)CCN(C(=O)C3CCC3)CC2)c1	-0.9	47.3	-5.5	0.5	0.4	64.3*
CCOC(=O)c1c(NC(=O)CSc2nnc(-c3ccco3)o2)sc(C)c1C	7.3	48.2	5.4	0.5	0.8	20.6
O=C(c1csc2ccccc12)N1CCN(c2ccccn2)CC1	0.6	-15.3	0.6	1.2	0.6	39.7
c1ccc(CNn2nnnc2-c2ccccc2)cc1	-1.4	12.9	0.2	0.9	0.3	68.2*
O=C(Nc1ccc(NC(=O)c2cccs2)cc1)c1ccc(Br)o1	5.9	14.6	-5.0	0.9	0.9	6.5
COc1cc(C=O)ccc1OCCSc1ccc(C)cc1	-2.1	67.7*	-4.8	0.3	0.2	85.0*
COC(=O)C1=C(C)N(c2ccc(F)c(Cl)c2)C(=O)C1	-4.8	52.0*	-5.6	0.5	0.6	40.7
CCn1c(=O)n(CC)c2cc(S(=O)(=O)Nc3c(C)cccc3C)ccc21	6.1	66.7*	3.4	0.3	0.1	93.8*
SMILES	PostGolgi ctrl	CYP2C9 inh	PostGolgi yeast	CYP2C9 act	CYP2C19 act	CYP2C19 inh
COc1ccc(Sc2ccccc2CN(C)C)cc1OC	-2.5	26.0	-2.0	0.7	0.4	57.1*
Cc1c(C(=O)N2CCC(C(N)=O)CC2)sc(N)c1C#N	-1.6	0.5	1.4	1	1	-1.6
CN(Cc1nnc(SCC(=O)NCCc2ccccc2)n1C)S(=O)(=O)c1ccccc1	3.5	45.7	10.1	0.5	0.9	9.0
CCOc1cc(S(=O)(=O)NCc2ccco2)c(OCC)cc1-n1cnnn1	-6.7	68.6*	4.8	0.3	0.7	31.3
CCOc1ccc(-c2nnn(CC(=O)NCCc3c[nH]c4ccccc34)n2)cc1	9.3	0.6	17.6	1	0.9	5.2
Cn1c(N)c(C(=O)COC(=O)c2ccco2)c(=O)n(C)c1=O	6.0	10.1	0.0	0.9	0.9	5.7
CCN(CC)CCNC(=O)c1ccc(N2CCCCC2)c(NS(=O)(=O)c2ccc(C)cc2)c1	13.6	42.0	7.4	0.6	0.5	46.0
COc1ccccc1C(=O)Nc1ccc2c(c1)OCO2	1.1	14.3	13.8	0.9	0.1	89.8*
CCCCc1ccc(NC(=O)CSC2=C(C#N)C(c3ccco3)C3=C(CCCC3=O)N2)cc1 (centres undefined)	-1.0	91.8*	6.5	0.1	0.2	75.5*
O=S(=O)(c1ccc(N2CCN(S(=O)(=O)c3ccc4c(c3)OCCO4)CC2)nc1)N1CCCC1	8.9	.	-8.9	.	.	.
Cc1ccc(C)c(S(=O)(=O)NCCOc2nc(NC(C)C)nc(NC(C)C)n2)c1	-6.4	58.7*	28.2	0.4	0.2	77.7*
CC(NC(=O)Cc1cccs1)C(c1cccs1)N1CCN(c2ccccc2F)CC1 (centres undefined)	35.7*	53.9*	5.7	0.5	0.6	38.5
CCOC(=O)c1c(NC(=O)CSc2nnc(-c3cccnc3)o2)sc(C(C)=O)c1C	-0.3	65.4*	-3.5	0.3	0.9	14.0
Cc1ccc(NC(=O)COC(=O)C2CCC(=O)N2)c(S(=O)(=O)N2CCOCC2)c1 (centres undefined)	11.6	-74.8	1.4	1.7	1.1	-10.5
COc1ccc(C(C)C)cc1S(=O)(=O)NCc1ccccn1	1.4	52.2*	-2.0	0.5	0.3	65.4*
Cc1nn(-c2ccccc2)c2c1C1(C(=O)N3c4c(cccc41)C(C)CC3(C)C)C(C#N)=C(N)O2 (centres undefined)	11.4	97.1*	2.4	0	0.2	75.8*
CCOC(=O)c1sc2nccc(N(C)C)c2c1N=CNOCc1c(F)cccc1Cl	21.4	91.5*	1.3	0.1	0.2	76.8*
CC1CCCCN1C(=O)C12CCC(C)(/C(=N/O)C1)C2(C)C (centres undefined)	-12.6	-9.4	19.8	1.1	1.1	-7.3
CCCCCCOC(=O)c1ccc(OC(=O)c2cccnc2)cc1	3.8	86.4*	-5.7	0.1	0.3	71.5*
CC1CCN(C(=O)CSc2nnc(CN3CCOCC3)n2-c2ccccc2)CC1	-1.2	-19.5	-4.4	1.2	1.1	-11.4
Cn1ccnc1C(O)c1ccco1 (centres undefined)	-7.2	-6.1	-3.4	1.1	1	-3.1
CCn1c(COc2ccc(C)cc2)nnc1SCC(=O)Nc1ccc(S(N)(=O)=O)cc1	-2.1	21.8	0.6	0.8	0.9	6.6
Cc1[nH]n(-c2ccccc2)c(=O)c1C1(C(F)(F)F)C(=O)N(c2ccc(F)cc2)C2=C1C(=O)CC(C)(C)C2 (centres undefined)	21.0	77.6*	3.5	0.2	0.7	26.3
NC(=O)CN1CCN(C(=O)NC2CCCCC2)CC1	5.9	-17.4	-11.2	1.2	1.2	-15.2
COC(=O)c1ccccc1N1C(=O)C2C(C1=O)[C@H]1C=C[C@@H]2C1 (some centres undefined)	-8.3	14.8	-0.7	0.9	0.7	25.1
CCCn1c(N)c(C(=O)CSc2nnc(C)n2Cc2ccccc2)c(=O)n(C)c1=O	-6.1	35.6	2.1	0.6	0.8	20.9
O=C(NCc1ccc(F)cc1)c1noc2c1CCCC2	-0.6	14.9	3.1	0.9	0.8	18.5
